Compound activity: PubChem BioAssay, several laboratories
Mtb FBA inh: inhibits M. tuberculosis FBA enzyme; inhibition, % at 1 µM; AID 588726; purified M. tuberculosis FBA, fluorescence read-out; P9WQA3; 360,000 compounds, 2.3% hits; in the data active means inhibition above about 27%
Target sequence (P9WQA3 whole entry, looked up): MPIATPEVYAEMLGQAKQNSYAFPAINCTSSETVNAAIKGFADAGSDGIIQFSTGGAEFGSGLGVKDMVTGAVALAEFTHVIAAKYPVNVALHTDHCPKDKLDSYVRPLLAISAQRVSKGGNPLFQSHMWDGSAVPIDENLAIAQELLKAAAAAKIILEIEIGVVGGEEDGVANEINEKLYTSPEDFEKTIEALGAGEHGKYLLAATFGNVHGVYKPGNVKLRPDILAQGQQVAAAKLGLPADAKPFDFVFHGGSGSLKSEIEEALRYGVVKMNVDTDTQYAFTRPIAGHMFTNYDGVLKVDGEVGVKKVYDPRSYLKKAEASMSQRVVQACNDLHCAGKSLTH
Mtb betalactam: beta-lactam sensitization of Mtb H37Rv; 330,000 compounds, 0.27% hits; AID 434955; M. tuberculosis H37Rv growth with meropenem, percent inhibition; inhibition, % at 25 µM; call rule not given here;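 further: growth measured after seven days incubation then overnight dye step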
FadD28 FP inh: inhibitors of Mycobacterium tuberculosis FadD28 bisubstrate binding | FadD28 bisubstrate probe binding, fluorescence polarization | inhibition, % at 12.5 µM | 360,000 compounds, 0.22% hits; in the data active means inhibition above about 8.5%, passing the limit was not always enough; inconclusive means no clear call, values can overlap the other calls
Mtb UGM inh: Mtb UDP-galactopyranose mutase inhibition; 320,000 compounds, 0.06% hits; inhibition, % at 10 µM; purified UGM, fluorescence polarization probe displacement; P9WIQ1; in the data active means inhibition above about 10%, passing the limit was not always enough; inconclusive means no clear call, values can overlap the other calls
Rv3671c protease: inhibits the M. tuberculosis serine protease Rv3671c | inhibition, % at 5.96 µM | P9WHR9 | 320,000 compounds, 0.048% hits; in the data active means inhibition above about 38%;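 further: extracellular domain of Rv3671c used as enzyme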
GDH-TPI inh: inhibits GDH-TPI coupling enzymes, artifact for Mtb FBA screen | 360,000 compounds, 1.2% hits | AID 588335 | GDH-TPI coupled enzyme counterscreen, NADH absorbance | inhibition, % at 4.8 µM; in the data active means inhibition above about 30%
Of the large screens only hits and unclear results are named; the others gave an inactive call. Sampled rows, rich in hits. Any-hit rate of the full collection: about 3.7%.

COc1ccc(C2C3=C(CCCC3=O)N(CC(=O)O)C3=C2C(=O)CCC3)cc1Br	Mtb FBA inh 135 (no result: Mtb betalactam, Mtb UGM inh, Rv3671c protease)
Cn1c(=O)c2cc(NC(=O)Nc3cccnc3)ccc2n1Cc1ccc(Cl)cc1	Mtb FBA inh 135.0 (no result: Mtb betalactam, Mtb UGM inh, Rv3671c protease)
Cn1c(=O)c(/C=C/c2ccccc2)nc2ccccc21	none
CCc1ccc(S(=O)(=O)ON2C(=O)c3ccccc3C2=O)cc1	Mtb FBA inh 30.2 (no result: Mtb betalactam, Mtb UGM inh, Rv3671c protease)
COc1cc(Br)cc(CN2CCN(c3ncccn3)CC2)c1O	none (no result: Rv3671c protease)
Cc1ccc(N/C=C(\C#N)c2ccc(OCCCF)cc2)cc1	GDH-TPI inh 41
Cc1nn(-c2ccccc2)c(C)c1-c1cc(C(=O)N/N=C/c2ccc(O)cc2)[nH]n1	GDH-TPI inh 44
CCOC(=O)C[C@H]1c2cc(C(F)(F)F)ccc2S(=O)(=O)N1C(C)C	none
O=C(Oc1ccc(/C=N/Nc2ccccc2)cc1)c1ccccc1	none
O=C(NC(=S)Nc1cc([N+](=O)[O-])ccc1O)c1ccc2c(c1)OCO2	FadD28 FP inh 13
NC(=O)c1cc2ccc(O)cc2oc1=Nc1ccccc1	Mtb FBA inh active (no result: Mtb betalactam, Mtb UGM inh, Rv3671c protease)
CCOC(=O)c1sc(NC(C)=O)nc1C	none
CCOc1ccc(-c2c(C(=O)N/N=C/c3sccc3C)nnn2-c2nonc2N)cc1	none
Cc1cc(Cl)ccc1OCC(=O)NCCCN1CCOCC1	none
CCCCCCc1nc2ccccc2c(=O)n1N	Mtb FBA inh 135.7
COc1ccc(C2CC(c3ccccc3O)=NN2c2ccccc2)cc1 (stereo not drawn)	none
Cc1cccn2c(=O)c3cc(C(=O)NC4CCCC4)c(=N)n(C4CCCC4)c3nc12	Mtb FBA inh active
Cc1cccc(/C=N\Nc2cn[nH]c(=O)c2Cl)c1	GDH-TPI inh 44
CCC(=O)N1CCC1(C)C(=O)Nc1cnc2ccccc2c1 (stereo not drawn)	none (no result: Mtb betalactam, Mtb UGM inh, Rv3671c protease)
COc1ccc(/C=N/n2cnc3c([nH]c4ccc(F)cc43)c2=O)cc1CN1CCCC1	none
CCOC(=O)c1nc2sc3c(c2c(=O)n1C(C)C(=O)OCC)CCCC3 (stereo not drawn)	Mtb FBA inh 135
COc1ccc(/C=C/C(=O)c2ccoc2)cc1	GDH-TPI inh 37.6
C[C@H](CO)N1C[C@H](C)[C@@H](CN(C)CC2CCCCC2)Oc2ccc(NC(=O)Cn3cnnn3)cc2C1=O	none
CCOc1ccc(OCCCC(=O)N(C)CC(=O)Nc2ccccc2Br)cc1	none
COc1ccc(/C=N/NC(=O)c2nc(Cl)c(Cl)c(N)c2Cl)cc1COc1ccccc1F	none
O=C(O)CCC(=O)Nc1ccc(-c2nnc(-c3ccco3)o2)cc1	Mtb FBA inh 141
OC[C@H]1O[C@@H](c2nc(-c3ccc4[nH]ccc4c3)no2)[C@H](O)[C@@H](O)[C@H]1O	none (no result: Mtb betalactam, Mtb UGM inh, Rv3671c protease)
Cc1ccc(C2C(C#N)=C3N=C(N)c4ccccc4N3C3=C2C(=O)CCC3)cc1 (stereo not drawn)	GDH-TPI inh 31
CC(=O)N=c1c(C#N)cc2c(=O)n3cccc(C)c3nc2n1CCCOC(C)C	Mtb FBA inh active
CCCCc1ccc(S(=O)(=O)NC(=O)C2(C)CCN2C(=O)Cc2ccccc2)cc1 (stereo not drawn)	none (no result: Mtb betalactam, Mtb UGM inh, Rv3671c protease)
COc1ccccc1-c1c(C)oc2c(CN3CCCC(C)C3)c(O)ccc2c1=O (stereo not drawn)	Mtb FBA inh active (no result: Mtb betalactam, FadD28 FP inh, Mtb UGM inh, Rv3671c protease)
N#Cc1cc(-c2ccccc2)nc(NN)n1	GDH-TPI inh 32
O=C(COC(=O)c1cc(-c2ccc(Cl)s2)nc2ccccc12)NCc1ccco1	none
CC(=O)Oc1ccc2ccc(=O)oc2c1	Mtb FBA inh active
COc1ccc(C2C3=C(CCCC3=O)N(CC(=O)O)C3=C2C(=O)CCC3)cc1Cl	Mtb FBA inh 178
COc1ccc2c(COC(=O)CNS(=O)(=O)c3ccccc3)cc(=O)oc2c1	Mtb FBA inh 119
COc1ccc(C(=O)NCCCN2CCCC2=O)cc1	none
CNC(=S)N(CCO)Cc1cc2cc3c(cc2[nH]c1=O)OCO3	Mtb FBA inh 33
Cc1ccc(NC(=O)COC(=O)c2ccco2)cc1S(=O)(=O)N1CCCCC1	none (no result: Mtb betalactam, Mtb UGM inh, Rv3671c protease)
CCn1c(=N)c(C(=O)NC)cc2c(=O)n3cccc(C)c3nc21	Mtb FBA inh active (no result: Mtb betalactam, Mtb UGM inh, Rv3671c protease)
COc1ccccc1-c1nnc2n1N=C(c1ccc(O)c(O)c1)CS2	GDH-TPI inh 36
CC(=O)Nc1ccc(/C=C/c2ccc3cccc([N+](=O)[O-])c3n2)cc1	GDH-TPI inh 40.0
CC[C@]12c3[nH]c4cc(-c5ccco5)ccc4c3CCN1C(=O)[C@@H](CC(=O)NCCCOC)C[C@@H]2C(=O)N1CCN(C(=O)c2ccco2)CC1	none (no result: Mtb betalactam, Mtb UGM inh, Rv3671c protease)
CCOC(=O)c1cc2ccc3ccccc3c2oc1=O	Mtb FBA inh active
CCOC(=O)CC1(C)c2nc(NC(C)=O)sc2Cc2sc(NC(C)=O)nc21	Mtb FBA inh 161 (no result: Mtb betalactam, Mtb UGM inh, Rv3671c protease, GDH-TPI inh)
CNc1oc(/C=C/c2cccc(OC)c2)nc1C#N	Mtb FBA inh active
COc1ccccc1/C=N\Nc1cn[nH]c(=O)c1Cl	none
CCOC(=O)c1sc2nc(C)nc(NCc3ccc(Cl)cc3)c2c1C	none
COc1cc(/C=N/NC2=NC(C)(C)Cc3ccccc32)cc(OC)c1OC	none
N=c1c(C(=O)NCc2ccco2)cc2c(=O)n3ccccc3nc2n1C1CCCC1	Mtb FBA inh active
Cn1ccc2c(-c3ccc(C(C)(C)C)cc3)cc3c(c21)C1CCC3O1 (stereo not drawn)	none (no result: Mtb betalactam, Mtb UGM inh, Rv3671c protease, GDH-TPI inh)
CN(C)c1ccc(NC(=O)Nc2ccc3c(c2)c(=O)n(C)n3Cc2ccccc2)cc1	none (no result: Mtb betalactam, Mtb UGM inh, Rv3671c protease)
O=C(Nc1sccc1C(=O)NCc1ccco1)c1cccnc1	GDH-TPI inh 32.2
CCC(=O)N1CCCC(C(=O)NS(=O)(=O)c2cc(C)c(Cl)cc2C)CC1 (stereo not drawn)	none (no result: Mtb betalactam, Mtb UGM inh, Rv3671c protease)
NC(=O)CSc1nnc2ccc(-c3ccco3)nn12	none
CCN(CC)CCNC(=O)C1CCN(S(=O)(=O)c2c(C)noc2/C=C/c2ccccc2F)CC1	none
O=C(NNc1cccc([N+](=O)[O-])c1)/C(=C\c1cccnc1)NC(=O)c1ccccc1	GDH-TPI inh 44.2
N#Cc1nc(COc2ccccc2Cl)oc1NCc1ccc(F)cc1	none (no result: Mtb UGM inh)
COC(=O)[C@]1(CC(C)C)N[C@H](c2ccc(-c3ccc(OC)cc3)cc2)[C@@H]2C(=O)N(C)C(=O)[C@@H]21	Mtb FBA inh 131.8
COc1cc(CC(=O)C(=O)O)oc(=O)c1	none (no result: Mtb betalactam, Mtb UGM inh, Rv3671c protease)
Cc1cc2oc3cc(NCCC4CCCN4C)ccc3c(=O)c2cc1C (stereo not drawn)	Mtb FBA inh active
Cc1ccc(C)c(-n2c(C)cc(/C=N/NC(=O)c3c(C)nc4cc(C)ccn34)c2C)c1	GDH-TPI inh 38.8
